Compound activity: PubChem, several laboratories
Only some compounds are listed: those with a hit (about 0.97% of all), similar ones and a draw of the others.
BioA inh = inhibitors of Mycobacterium tuberculosis BioA enzyme; 360,000 compounds, 0.096% hits; inhibition, % at 9.99 µM; purified M. tuberculosis BioA enzyme, plate reader; AID 602481; in the data active = inhibition above about 40%
RecA intein inh = blocks M. tuberculosis RecA intein splicing; P9WHJ3; cell-free RecA intein splicing, fluorescence; inhibition, % (no concentration beside the values); 290,000 compounds, 0.75% hits; AID 2221; in the data active = inhibition above about 30%;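 note: 0% = vehicle wells and 100% = reference inhibitor control wells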
TcdB GH inh = TcdB glycohydrolase inhibition | TcdB glycohydrolase enzymatic assay, plate reader | inhibition, % at 9.99 µM | 350,000 compounds, 0.24% hits; in the data active = inhibition above about 10%
Rv3671c protease = Rv3671c (M. tuberculosis) protease inhibition; P9WHR9; inhibition, % at 5.96 µM; AID 2606; 320,000 compounds, 0.048% hits; in the data active = inhibition above about 38%;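 note: extracellular domain of Rv3671c used as enzyme; 0% = enzyme with DMSO and 100% = no enzyme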
FadD28 FP inh = M. tuberculosis FadD28 bisubstrate binding inhibition | FadD28 bisubstrate probe binding, fluorescence polarization | inhibition, % at 12.5 µM | 360,000 compounds, 0.22% hits | AID 588549; in the data active = inhibition above about 8.5%, passing the limit was not always enough
Mtb UGM inh = inhibitors of M. tuberculosis UDP-galactopyranose mutase. P9WIQ1. purified UGM, fluorescence polarization probe displacement. inhibition, % at 10 µM. 320,000 compounds, 0.06% hits. AID 504406; in the data active = inhibition above about 10%, passing the limit was not always enough
Target sequence (P9WIQ1 whole entry, looked up): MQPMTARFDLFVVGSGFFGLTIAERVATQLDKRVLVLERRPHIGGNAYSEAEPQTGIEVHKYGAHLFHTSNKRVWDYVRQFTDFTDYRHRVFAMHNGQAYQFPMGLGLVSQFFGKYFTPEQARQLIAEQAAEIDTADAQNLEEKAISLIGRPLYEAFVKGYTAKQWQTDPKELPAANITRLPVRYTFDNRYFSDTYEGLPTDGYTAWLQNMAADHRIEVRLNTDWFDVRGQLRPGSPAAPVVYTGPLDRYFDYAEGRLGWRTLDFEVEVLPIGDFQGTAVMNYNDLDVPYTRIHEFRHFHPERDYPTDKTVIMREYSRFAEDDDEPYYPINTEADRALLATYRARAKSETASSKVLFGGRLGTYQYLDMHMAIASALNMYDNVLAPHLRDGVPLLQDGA
Numbers without * were called inactive; · = no result given.

SMILES	BioA inh	RecA intein inh	TcdB GH inh	Rv3671c protease	FadD28 FP inh	Mtb UGM inh
Cn1nc(C(C)(C)C)cc1C(=O)Sc1cccc(Br)c1	1	43*	0	-6	-4	-1
COc1ccc(NC(=O)c2cc(S(=O)(=O)N3CCc4ccccc43)cn2C)c(OC)c1	-1	2	·	-1	0	-1
C=CC[C@@H](CC(=O)N(CCO)Cc1ccccc1)C(=O)NC[C@@H](OC(=O)[C@@H](CC=C)CC(=O)OC(C)(C)C)c1ccccc1	0	·	11*	0	-3	2
O=C(NN1C(=O)/C(=C/c2cc([N+](=O)[O-])ccc2O)SC1=S)c1ccccc1O	·	-4	·	52*	·	2
O=C(O)c1ccccc1O	1	-2	1	9	0	2
CCOC(=O)c1c(NS(=O)(=O)c2ccc(Br)cc2)sc2c1CCC2	3	5	·	5	12*	0
O=C(Oc1ccc(-c2nnco2)cc1)c1ccco1	0	47*	1	1	1	2
O=C(NCc1ccccc1)c1sc(=S)n2c1[nH]c(=O)c1ccccc12	4	-54	·	-7	41*	0
O=C(C[C@@H]1CC[C@H]2[C@@H](COC[C@H](O)CN2C(=O)c2ccccn2)O1)NC1CCC1	-2	·	17*	·	·	·
COC(=O)[C@@]12CCCCN1[C@H](c1ccc(-c3ccccc3)c(OC)c1)[C@H]1C(=O)N(C)C(=O)[C@H]12	-2	·	12*	-6	1	-1
COc1ccc(C#Cc2ccc3c(c2)[C@H]2[C@H](CCN2Cc2ccncc2)[C@@H](CO)N3)cc1	·	·	2	·	·	·
Cc1cccc(N2C(=O)c3cccc4c(N)ccc(c34)C2=O)c1	-22	-56	1	11	-2	39*
CCC(=O)Nc1ccc2c(c1)OC[C@@H](C)N(Cc1cccnc1)C[C@H](C)[C@@H](OC)CN(C)C2=O	-2	·	0	·	·	·
COc1ccc(OC)c(C2C(C#N)=C(N)Oc3cc(C)[nH]c(=O)c32)c1 (stereo unspecified)	0	-3	·	-12	-1	1
O=C(N/N=C/c1ccccn1)c1ccc([N+](=O)[O-])cc1Cl	2	-1	11*	6	0	-3
CCOC(=O)c1nn(-c2ccc(OC)cc2)c(=O)c2c(N)scc12	-1	47*	1	-20	-1	-1
COc1ccc(N=Nc2nc3ccc(Br)cc3n2C)cc1	-12	1	·	8	0	66*
CCN(CC)C(=O)CSc1nsc(SCC(=O)N(CC)CC)c1C#N	1	·	0	-6	1	-1
CCOC(=O)c1ccc(NC(=O)c2nc(S(=O)(=O)Cc3ccccc3)ncc2Cl)cc1	1	27	0	-34	-4	1
Oc1ccc(/C=N/Nc2nc(N3CCCC3)nc(N3CCCC3)n2)cc1O	1	-7	21*	-1	2	0
CCCn1c(N)c(C(=O)COC(=O)c2cccc(S(=O)(=O)N3CCOCC3)c2)c(=O)[nH]c1=O	0	·	13*	-10	0	4
CCOc1ccccc1C=C1CCc2ccccc2C1=O	-1	·	1	·	0	·
C[C@@H]1CCCCO[C@@H](CN(C)Cc2ccccc2)[C@H](C)CN([C@H](C)CO)C(=O)c2cc(NS(=O)(=O)c3cn(C)cn3)ccc2O1	0	·	-1	·	·	·
Cc1noc(C)c1NC(=O)N[C@@H]1C=C[C@@H](CC(=O)NCc2ccc(Cl)c(Cl)c2)O[C@H]1CO	-1	·	1	·	·	·
COc1cccc(NS(=O)(=O)c2ccc3c(c2)C2C=CCC2C(c2ccc(C(=O)O)cc2)N3)c1 (stereo unspecified)	·	13	·	20	22*	3
SMILES	BioA inh	RecA intein inh	TcdB GH inh	Rv3671c protease	FadD28 FP inh	Mtb UGM inh
Cc1ccc(NC(=O)c2cc3ccccc3o2)cc1S(=O)(=O)N(C)C	3	·	·	·	-2	·
CCOC(=O)[C@H](Cc1c[nH]c2ccccc12)NC(=O)CN=[N+]=[N-]	·	·	0	·	·	·
Cn1cc(/C=C2\SC(=S)N(NC(=O)c3ccccc3)C2=O)c2ccccc21	-1	-3	0	-31	2	-3
O=C(N[C@@H](Cc1c[nH]c2ccccc12)C(=O)O)C1CCN(S(=O)(=O)c2cccs2)CC1	1	-2	11*	1	-2	3
N#CCC(=O)Nc1ccc(C(=O)OCC(=O)Nc2cccc(C(F)(F)F)c2)cc1	·	1	-1	-118	11*	-1
COc1ccc(NC(=O)c2cccc(N3C(=O)C4C5C=CC(C5)C4C3=O)c2)cc1Cl (stereo unspecified)	-1	94*	1	-1	-5	0
O=C(CCN1C(=O)/C(=C\c2ccccc2F)SC1=S)Nc1ccc(C(=O)O)c(O)c1	2	32*	1	-10	0	9
O=C(O)c1ccc(N/N=C/c2cn(Cc3ccccc3F)c3ccccc23)cc1	12	6	0	-35	13*	-2
C[C@@H]1CN([C@@H](C)CO)C(=O)c2cc(-c3ccc(F)cc3)cnc2O[C@H]1CN(C)C(=O)Cc1ccccc1	3	·	3	·	·	·
Cc1ccc(Sc2ncnc3onc(C)c23)c(C)c1	·	·	0	·	-4	·
COc1ccc(N2C(=O)/C(=C\c3ccco3)N=C2SCC(=O)NC(C)(C)C)cc1Cl	-1	38*	1	0	-1	·
NC(=O)Cn1cc(C=C2C(=O)NC(=O)NC2=O)c2ccccc21	·	-3	1	·	2	30*
CC(C)(O)c1cn([C@@H]2C[C@@H]3O[C@@H](CO)CC[C@@H]3O[C@@H]2CCc2ccc(-c3ccncc3)cc2)nn1	·	·	-3	·	·	·
Cc1ccc(S(=O)(=O)N(C)C[C@@H]2Oc3c(NC(=O)Nc4cccc5ccccc45)cccc3C(=O)N([C@@H](C)CO)C[C@H]2C)cc1	0	·	-1	·	·	·
Cn1c(N)c(C(=O)COC(=O)CCCN2C(=O)c3ccccc3C2=O)c(=O)n(C)c1=O	-1	1	·	6	-1	-3
COc1ccc(N2CCN(c3ncnc4c3[nH]c3ccccc34)CC2)cc1	·	-3	·	1	-3	0
COc1ccc(C2C(C#N)=C(N)Oc3n[nH]c(C)c32)cc1Cn1nc(C)c([N+](=O)[O-])c1C (stereo unspecified)	2	84*	·	-3	0	1
CCOC(=O)c1nnc(-c2ccccc2)nc1Oc1ccccc1Cl	·	45*	·	5	-2	1
Cc1ccc(C(=O)NCCc2cccc(Cl)c2)cc1[N+](=O)[O-]	·	8	-1	-6	-7	-1
FC(F)c1nc2ccccc2[nH]1	·	-5	3	-6	0	-1
Cc1ccc(S(=O)(=O)N(C)C[C@H]2Oc3ccc(NC(=O)CCN4CCOCC4)cc3C(=O)N([C@H](C)CO)C[C@@H]2C)cc1	-1	·	-1	·	·	·
